{"source": "PubChem BioAssay (EPA / NIEHS)", "note": "Calls of active or inactive are those of the source. Rule for the calls: active = hit-call score of the fitted dose curve at least 0.9, where 1 is the maximum; inactive = score below 0.9.", "data": [{"experiment": "APR_HepG2_p53Act_1hr: Apredica 1-hour HepG2 Assay for p53 Activation (AID 2282671)", "conditions": "high-content imaging, actives raise or lower the signal", "experimental": "APR_HepG2_1hr is a cell-based, multiplexed-readout assay that uses HepG2, a human liver cell line, with measurements taken at 1 hour after chemical dosing in a 384-well plate.APR_HepG2_p53Act_1hr is one of 10 assay component(s) measured or calculated from the APR_HepG2_1hr assay. It is designed to make measurements of dna content, a form of viability reporter, as detected with fluorescence intensity signals by HCS Fluorescent Imaging technology.Data from the assay component APR_HepG2_p53Act_1hr was analyzed into 1 assay endpoint. This assay endpoint, APR_HepG2_p53Act_1hr, was analyzed with bidirectional fitting relative to DMSO as the negative control and baseline of activity. Using a type of viability reporter, measures of protein for gain or loss-of-signal activity can be used to understand the signaling at the pathway-level as they relate to the gene TP53. Furthermore, this assay endpoint can be referred to as a primary readout, because this assay has produced multiple assay endpoints where this one serves a signaling function. To generalize the intended target to other relatable targets, this assay endpoint is annotated to the dna binding intended target family, where the subfamily is tumor suppressor.\nCells were treated with dimethyl sulfoxide (DMSO) as a solvent control at a final concentration of 0.5% v/v or with compounds in DMSO with a resulting final DMSO concentration of 0.5% v/v. Compound treatment was done at concentrations of 0.39, 0.78, 1.56, 3.12, 6.24, 12.5, 25, 50, 100, and 200 uM in duplicate on each plate. Cells were treated with compounds for 1, 24, or 72 hr. Carbonyl […] m-chloro-phenylhydrazone (CCCP) and taxol were used as positive controls for mitochondrial function and cytoskeletal stability, respectively; DMSO served as the negative control for this experiment. Cells were fixed by the direct addition of 50 uL formaldehyde in Hank's Balanced Salt Solution (HBSS) to a final concentration of 3.7%. After incubation in the fixation medium for 30 min at room temperature (293-298 K), cells were rinsed twice with HBSS and treated with cell permeabilization buffer (16 uL of 0.5% Triton X-100) for 10 min at room temperature (293-298 K) before labeling. For mitochondrial membrane potential and mitochondrial measurements, pre-fixed cells were incubated with 50 uL of MitoTracker Red CMXRos (Invitrogen) at a concentration of 250 nM for 30 min before fixation. In the remaining cases, post-fixed cells were labeled by incubation with a multiplexed mixture of primary antibodies in HBSS for 60 min at room temperature (293-298 K) to detect immunoreactivity of c-Jun (1:500), phospho-histone H3 (1:100), phospho-histone H2A.x (1:200), p53 (1:400), alpha-tubulin (1:200) and Hoechst 33342 (2 ug/mL). Cells were labeled for multiplexed imaging on two separate plates: a) Hoechst 33342, MitoTracker Red, phospho-histone H3, and alpha-tubulin, and b) Hoechst 33342, phospho-histone H2A.x, and c-Jun. A final rinse with HBSS (50 uL) was performed before analysis. The primary and secondary antibodies for the proteins were phospho-histone H3 (rabbit anti-phospho-histone H3 and FITC-donkey anti-rabbit IgG), phospho-histone H2A.x (mouse anti-phospho-histone H2A.x and FITC-donkey anti-mouse IgG), c-Jun (rabbit anti-phospho-c-Jun and Cy3-donkey anti-rabbit IgG), p53 (sheep anti-p53 and Cy5-donkey anti-sheep IgG), alpha-tubulin (mouse anti-alpha-tubulin and Cy5-donkey anti-mouse IgG). These antibodies are available as the CellCiphr HepG2 assay kit (Millipore).Digital images of each well were captured using a Cellomics ArrayScan VTI (Thermo Scientific Cellomics) (0.8 NA objective, 0.63x optical coupler, and XF-93 filter set) at 20x magnification. The images were acquired using the autofocus feature of the ArrayScan instrument, which entails the following steps. First, the camera focuses on channel 1 (Hoechst 33342), where nuclei are identified. Second, a Z offset of 1 um is used for capturing mitochondria (MitoTracker Red). […]", "values": [{"smiles": "O=S(=O)(O)C(F)(F)C(F)(F)C(F)(F)C(F)(F)C(F)(F)C(F)(F)C(F)(F)C(F)(F)F", "outcome": "inactive"}, {"smiles": "COc1cc(OC)nc(NC(=O)NS(=O)(=O)c2cc(NC=O)ccc2C(=O)N(C)C)n1", "outcome": "inactive"}, {"smiles": "COc1nn(CSP(=S)(OC)OC)c(=O)s1", "outcome": "inactive"}, {"smiles": "O=C(O)C(F)(F)C(F)(F)C(F)(F)C(F)(F)C(F)(F)C(F)(F)C(F)(F)F", "outcome": "inactive"}, {"smiles": "COC(=O)c1ccccc1CS(=O)(=O)NC(=O)Nc1nc(OC)cc(OC)n1", "outcome": "inactive"}, {"smiles": "C[C@H]1[C@H](c2ccc(Cl)cc2)SC(=O)N1C(=O)NC1CCCCC1", "outcome": "inactive"}, {"smiles": "ClC1C(Cl)C(Cl)C(Cl)C(Cl)C1Cl", "note": "(stereo not given)", "outcome": "inactive"}, {"smiles": "CN1CSC(=S)N(C)C1", "outcome": "inactive"}, {"smiles": "CC(C)OC(=O)Nc1cccc(Cl)c1", "outcome": "inactive"}, {"smiles": "Oc1ccc(Cl)cc1Cc1ccccc1", "outcome": "inactive"}, {"smiles": "O=C(Nc1ccccc1)Nc1cnns1", "outcome": "inactive"}, {"smiles": "CNC(=O)Oc1ccccc1OC(C)C", "outcome": "inactive"}, {"smiles": "CCC(C)(C)C(=O)OC1=C(c2ccc(Cl)cc2Cl)C(=O)OC12CCCCC2", "outcome": "inactive"}, {"smiles": "O=C(O)CCCOc1ccc(Cl)cc1Cl", "outcome": "inactive"}, {"smiles": "O=S1OCC2C(CO1)C1(Cl)C(Cl)=C(Cl)C2(Cl)C1(Cl)Cl", "note": "(stereo not given)", "outcome": "inactive"}, {"smiles": "COP(=S)(OC)Oc1ccc(SC)c(C)c1", "outcome": "inactive"}, {"smiles": "COC(=O)c1ccccc1S(=O)(=O)NC(=O)N(C)c1nc(C)nc(OC)n1", "outcome": "inactive"}, {"smiles": "CCS(=O)(=O)c1cccnc1S(=O)(=O)NC(=O)Nc1nc(OC)cc(OC)n1", "outcome": "inactive"}, {"smiles": "N#Cc1c(Cl)c(Cl)c(Cl)c(C#N)c1Cl", "outcome": "inactive"}, {"smiles": "CC[C@H](C)[C@H]1O[C@]2(C=C[C@@H]1C)C[C@@H]1C[C@@H](C/C=C(\\C)[C@@H](O[C@H]3C[C@H](OC)[C@@H](O[C@H]4C[C@H](OC)[C@@H](O)[C@H](C)O4)[C@H](C)O3)[C@@H](C)/C=C/C=C3\\CO[C@@H]4[C@H](O)C(C)=C[C@@H](C(=O)O1)[C@]34O)O2", "note": "(tested in a mixture with another compound)", "outcome": "inactive"}, {"smiles": "O=C1c2ccccc2C(=O)N1SC(Cl)(Cl)Cl", "outcome": "inactive"}, {"smiles": "COP(=S)(OC)Oc1ccc([N+](=O)[O-])cc1", "outcome": "inactive"}, {"smiles": "CNC(=O)Oc1cccc(N=CN(C)C)c1", "outcome": "inactive"}, {"smiles": "[2H]C1([2H])[n+]2ccccc2-c2cccc[n+]2C1([2H])[2H]", "outcome": "inactive"}, {"smiles": "COC(=O)c1ccccc1S(=O)(=O)NC(=O)Nc1nc(C)nc(OC)n1", "outcome": "inactive"}, {"smiles": "CCC(C)(NC(=O)c1cc(Cl)c(C)c(Cl)c1)C(=O)CCl", "note": "(stereo not given)", "outcome": "inactive"}, {"smiles": "O=[N+]([O-])c1c(Cl)c(Cl)c(Cl)c(Cl)c1Cl", "outcome": "inactive"}, {"smiles": "Oc1cc(Cl)ccc1Oc1ccc(Cl)cc1Cl", "outcome": "inactive"}, {"smiles": "CC(C)(C)C(O)/C(=C\\c1ccc(Cl)cc1Cl)n1cncn1", "note": "(stereo not given)", "outcome": "inactive"}, {"smiles": "CC(C)(C)C(O)C(Oc1ccc(Cl)cc1)n1cncn1", "note": "(stereo not given)", "outcome": "inactive"}, {"smiles": "CC(C)N(C(=O)COc1nnc(C(F)(F)F)s1)c1ccc(F)cc1", "outcome": "inactive"}, {"smiles": "CCCN(CCOc1c(Cl)cc(Cl)cc1Cl)C(=O)n1ccnc1", "outcome": "inactive"}, {"smiles": "CCN(CC)C(=O)SCc1ccc(Cl)cc1", "outcome": "inactive"}, {"smiles": "Cc1cc(C)nc(NC(=O)NS(=O)(=O)c2ccccc2C(=O)OC2COC2)n1", "outcome": "inactive"}, {"smiles": "O=C(O)COc1ccc(Cl)cc1Cl", "outcome": "inactive"}, {"smiles": "CC1(c2ccc(Oc3ccccc3)cc2)OC(=O)N(Nc2ccccc2)C1=O", "note": "(stereo not given)", "outcome": "inactive"}, {"smiles": "OCCOc1ccccc1", "outcome": "inactive"}, {"smiles": "CCOCN(C(=O)CCl)c1c(C)cccc1CC", "outcome": "inactive"}, {"smiles": "CCc1ccc(C(=O)NN(C(=O)c2cc(C)cc(C)c2)C(C)(C)C)cc1", "outcome": "inactive"}, {"smiles": "CCOc1nc(NC)nc(NC(=O)NS(=O)(=O)c2ccccc2C(=O)OC)n1", "outcome": "inactive"}]}]}
